Each compound was assayed on Mel-DCC-11 (assay: cell viability relative to DMSO control (fraction of DMSO control); higher = less cytotoxic, active = 0.5 or less). Settings: 1 µM; 120 h.
Method in brief: (§1)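 The screen used 384-well plates acoustically pre-spotted with 315 approved anti-cancer drugs from TargetMol, each at 1 µM in duplicate. Into each well went 40 µl of cells, 2500 NHEM-hTERT immortalized melanocytes or 1500 of patient-derived Mel-DCC-11 or its resistant subline Mel-DCC-11-R, and plates were kept 120 h, with the subline also tested alongside 8 µM of its selecting drug. Readout was by ATPlite 1step luminescence. Viability values were normalised to vehicle-treated controls and averaged between duplicates.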

| Structure (SMILES) | cell viability |
| --- | --- |
| N.N.O=C([O-])C1(C(=O)[O-])CCC1.[Pt+2] [Carboplatin] | 1.13 (inactive) |
| S=P(N1CC1)(N1CC1)N1CC1 [Triethylenethiophosphoramide] | 0.825 (inactive) |
| CC1(C)CCC(C)(C)c2cc(NC(=O)c3ccc(C(=O)O)cc3)ccc21 [Tamibarotene] | 1.17 (inactive) |
| CC[C@@H](CO)NCCN[C@@H](CC)CO.Cl.Cl [Ethambutol dihydrochloride] | 0.966 (inactive) |
| CO[C@H]1C[C@@H]2CC[C@@H](C)[C@@](O)(O2)C(=O)C(=O)N2CCCC[C@H]2C(=O)O[C@H]([C@H](C)C[C@@H]2CC[C@@H](OC(=O)C(C)(CO)CO)[C@H](OC)C2)CC(=O)[C@H](C)/C=C(\C)[C@@H](O)[C@@H](OC)C(=O)[C@H](C)C[C@H](C)/C=C/C=C/C=C/1C [Temsirolimus] | 1.38 (inactive) |
| O=C(CCCCCCC(=O)Nc1ccccc1)NO [Vorinostat] | 1.05 (inactive) |
| O=c1[nH]c(=O)n(C2CCCO2)cc1F (configuration not stated) [Tegafur] | 0.785 (inactive) |
| CCCCc1nc2cc(/C=C/C(=O)NO)ccc2n1CCN(CC)CC [Pracinostat] | 1.1 (inactive) |
| C#CCC(Cc1cnc2nc(N)nc(N)c2n1)c1ccc(C(=O)N[C@@H](CCC(=O)O)C(=O)O)cc1 (some centres not stated) [Pralatrexate] | 1.03 (inactive) |
| CCCCCOC(=O)Nc1nc(=O)n([C@@H]2O[C@H](C)[C@@H](O)[C@H]2O)cc1F [Capecitabine] | 1.18 (inactive) |
| CC1(C)[C@@H](O[C@H]2O[C@H](C(=O)O)[C@@H](O)[C@H](O)[C@H]2OC2O[C@H](C(=O)O)[C@@H](O)[C@H](O)[C@H]2O)CC[C@]2(C)[C@H]3C(=O)C=C4[C@@H]5C[C@@](C)(C(=O)O)CC[C@]5(C)CC[C@@]4(C)[C@]3(C)CC[C@@H]12 (some centres not stated) [Glycyrrhizin] | 1.13 (inactive) |
| COC(=O)c1ccc2c(c1)NC(=O)/C2=C(\Nc1ccc(N(C)C(=O)CN2CCN(C)CC2)cc1)c1ccccc1 [Nintedanib] | 0.982 (inactive) |
| COC(=O)C[C@](O)(CCCC(C)(C)O)C(=O)O[C@@H]1C(OC)=CC23CCCN2CCc2cc4c(cc2[C@H]13)OCO4 (some centres not stated) [Homoharringtonine] | 0.0644 (active) |
| CCCCCCNC(=O)n1cc(F)c(=O)[nH]c1=O [Carmofur] | 1.58 (inactive) |
| COc1cc([C@@H]2c3cc4c(cc3[C@@H](O[C@@H]3O[C@@H]5CO[C@@H](c6cccs6)O[C@H]5[C@H](O)[C@H]3O)[C@H]3COC(=O)[C@H]23)OCO4)cc(OC)c1O [Teniposide] | 1.16 (inactive) |
| C=CC(=O)Nc1cccc(Nc2nc(Nc3ccc(N4CCN(C(C)=O)CC4)cc3OC)ncc2C(F)(F)F)c1 [Rociletinib] | 0.95 (inactive) |
| CO[C@@]12[C@H](COC(N)=O)C3=C(C(=O)C(C)=C(N)C3=O)N1C[C@@H]1N[C@@H]12 [Mitomycin C] | 1.76 (inactive) |
| COC(=O)C1=C(C)NC(C)=C(C(=O)OC)C1c1ccccc1[N+](=O)[O-] [Nifedipine] | 1.07 (inactive) |
| CC(C)(C)c1nc(-c2cccc(NS(=O)(=O)c3c(F)cccc3F)c2F)c(-c2ccnc(N)n2)s1 [Dabrafenib] | 0.332 (active) |
| COc1cc(Nc2c(C#N)cnc3cc(OCCCN4CCN(C)CC4)c(OC)cc23)c(Cl)cc1Cl [Bosutinib] | 1.06 (inactive) |
| CCN(CC)CCOc1ccc2c(c1)C(=O)c1cc(OCCN(CC)CC)ccc1-2.Cl.Cl [Tilorone dihydrochloride] | 1.06 (inactive) |
| COc1cc(NS(C)(=O)=O)ccc1Nc1c2ccccc2nc2ccccc12 [Amsacrine] | 1.1 (inactive) |
| CC[C@@]1(O)C(=O)OCc2c1cc1n(c2=O)Cc2cc3c(CN(C)C)c(O)ccc3nc2-1.Cl [Topotecan hydrochloride] | 0.346 (active) |
| CC(C)C[C@H](NC(=O)[C@H](Cc1ccccc1)NC(=O)c1cnccn1)B(O)O [Bortezomib] | 0.0258 (active) |
| CC1=C(/C=C/C(C)=C/C=C/C(C)=C\C(=O)O)C(C)(C)CCC1 [Isotretinoin] | 1.16 (inactive) |

What follows are compounds tested on NHEM-hTERT in the same assay as above. Settings: 1 µM; 120 h.
Method in brief: as §1

| Structure (SMILES) | cell viability |
| --- | --- |
| N.N.O=C([O-])C1(C(=O)[O-])CCC1.[Pt+2] [Carboplatin] | 1.05 (inactive) |
| CNC(=O)c1c(C)oc2cc(Oc3ncnc4cc(OC)c(OC)cc34)ccc12 [Fruquintinib] | 0.982 (inactive) |
| S=P(N1CC1)(N1CC1)N1CC1 [Triethylenethiophosphoramide] | 0.98 (inactive) |
| CC1(C)CCC(C)(C)c2cc(NC(=O)c3ccc(C(=O)O)cc3)ccc21 [Tamibarotene] | 1.09 (inactive) |
| CC[C@@H](CO)NCCN[C@@H](CC)CO.Cl.Cl [Ethambutol dihydrochloride] | 1.2 (inactive) |
| CO[C@H]1C[C@@H]2CC[C@@H](C)[C@@](O)(O2)C(=O)C(=O)N2CCCC[C@H]2C(=O)O[C@H]([C@H](C)C[C@@H]2CC[C@@H](OC(=O)C(C)(CO)CO)[C@H](OC)C2)CC(=O)[C@H](C)/C=C(\C)[C@@H](O)[C@@H](OC)C(=O)[C@H](C)C[C@H](C)/C=C/C=C/C=C/1C [Temsirolimus] | 0.758 (inactive) |
| O=C(CCCCCCC(=O)Nc1ccccc1)NO [Vorinostat] | 0.871 (inactive) |
| O=c1[nH]c(=O)n(C2CCCO2)cc1F (configuration not stated) [Tegafur] | 0.922 (inactive) |
| CCCCc1nc2cc(/C=C/C(=O)NO)ccc2n1CCN(CC)CC [Pracinostat] | 0.747 (inactive) |
| C#CCC(Cc1cnc2nc(N)nc(N)c2n1)c1ccc(C(=O)N[C@@H](CCC(=O)O)C(=O)O)cc1 (some centres not stated) [Pralatrexate] | 0.982 (inactive) |
| CCc1cn([C@H]2C[C@H](O)[C@@H](CO)O2)c(=O)[nH]c1=O [Edoxudine] | 0.967 (inactive) |
| CCCCCOC(=O)Nc1nc(=O)n([C@@H]2O[C@H](C)[C@@H](O)[C@H]2O)cc1F [Capecitabine] | 1.14 (inactive) |
| C=C(c1ccc(C(=O)O)cc1)c1cc2c(cc1C)C(C)(C)CCC2(C)C [Bexarotene] | 1.2 (inactive) |
| CC1(C)[C@@H](O[C@H]2O[C@H](C(=O)O)[C@@H](O)[C@H](O)[C@H]2OC2O[C@H](C(=O)O)[C@@H](O)[C@H](O)[C@H]2O)CC[C@]2(C)[C@H]3C(=O)C=C4[C@@H]5C[C@@](C)(C(=O)O)CC[C@]5(C)CC[C@@]4(C)[C@]3(C)CC[C@@H]12 (some centres not stated) [Glycyrrhizin] | 1.01 (inactive) |
| COC(=O)c1ccc2c(c1)NC(=O)/C2=C(\Nc1ccc(N(C)C(=O)CN2CCN(C)CC2)cc1)c1ccccc1 [Nintedanib] | 0.909 (inactive) |
| COC(=O)C[C@](O)(CCCC(C)(C)O)C(=O)O[C@@H]1C(OC)=CC23CCCN2CCc2cc4c(cc2[C@H]13)OCO4 (some centres not stated) [Homoharringtonine] | 0.228 (active) |

| Structure (SMILES) | cell viability |
| --- | --- |
| CCCCCCNC(=O)n1cc(F)c(=O)[nH]c1=O [Carmofur] | 1.17 (inactive) |
| COc1cc([C@@H]2c3cc4c(cc3[C@@H](O[C@@H]3O[C@@H]5CO[C@@H](c6cccs6)O[C@H]5[C@H](O)[C@H]3O)[C@H]3COC(=O)[C@H]23)OCO4)cc(OC)c1O [Teniposide] | 0.746 (inactive) |
| C=CC(=O)Nc1cccc(Nc2nc(Nc3ccc(N4CCN(C(C)=O)CC4)cc3OC)ncc2C(F)(F)F)c1 [Rociletinib] | 0.71 (inactive) |
| CO[C@@]12[C@H](COC(N)=O)C3=C(C(=O)C(C)=C(N)C3=O)N1C[C@@H]1N[C@@H]12 [Mitomycin C] | 0.685 (inactive) |
| COC(=O)C1=C(C)NC(C)=C(C(=O)OC)C1c1ccccc1[N+](=O)[O-] [Nifedipine] | 1.03 (inactive) |
| O=C1c2c(O)ccc(O)c2C(=O)c2c(NCCNCCO)ccc(NCCNCCO)c21 [Mitoxantrone] | 0.695 (inactive) |
| CC(C)(C)c1nc(-c2cccc(NS(=O)(=O)c3c(F)cccc3F)c2F)c(-c2ccnc(N)n2)s1 [Dabrafenib] | 0.976 (inactive) |
| COc1cc(Nc2c(C#N)cnc3cc(OCCCN4CCN(C)CC4)c(OC)cc23)c(Cl)cc1Cl [Bosutinib] | 1.12 (inactive) |
| CCN(CC)CCOc1ccc2c(c1)C(=O)c1cc(OCCN(CC)CC)ccc1-2.Cl.Cl [Tilorone dihydrochloride] | 1.15 (inactive) |
| COc1cccc2c1C(=O)c1c(O)c3c(c(O)c1C2=O)C[C@@](O)(C(=O)CO)C[C@@H]3O[C@H]1C[C@H](N)[C@@H](O)[C@H](C)O1.Cl [Epirubicin hydrochloride] | 0.647 (inactive) |
| CC(=O)c1c(C)c2cnc(Nc3ccc(N4CCNCC4)cn3)nc2n(C2CCCC2)c1=O.O=S(=O)(O)CCO [Palbociclib Isethionate] | 1.03 (inactive) |
| COc1cc(NS(C)(=O)=O)ccc1Nc1c2ccccc2nc2ccccc12 [Amsacrine] | 0.72 (inactive) |
| Cc1nc(Nc2ncc(C(=O)Nc3c(C)cccc3Cl)s2)cc(N2CCN(CCO)CC2)n1 [Dasatinib] | 0.513 (inactive) |
| CC[C@@]1(O)C(=O)OCc2c1cc1n(c2=O)Cc2cc3c(CN(C)C)c(O)ccc3nc2-1.Cl [Topotecan hydrochloride] | 0.768 (inactive) |
| CC(C)C[C@H](NC(=O)[C@H](Cc1ccccc1)NC(=O)c1cnccn1)B(O)O [Bortezomib] | 0.0282 (active) |
| COc1ccc(C[C@H](N)C(=O)N[C@H]2[C@@H](O)[C@H](n3cnc4c(N(C)C)ncnc43)O[C@@H]2CO)cc1.Cl.Cl [Puromycin dihydrochloride] | 0.467 (active) |
